Most compounds without a hit are left out; they make up all but 2.2% or so of the library.
Ba/F3 V617F tox – loss of viability in JAK2V617F-driven Ba/F3 cells; hit rate 1.1% among 220,000; Ba/F3 EpoR-JAK2V617F viability, ATP luminescence; inhibition, % at 5.6 µM;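 active = inhibition above the campaign mean plus 3 SD over all tested compounds, cut at about 24% in these data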;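 also: cytokine-independent growth of Ba/F3 cells driven by EpoR plus mutant JAK2; 0% = DMSO-treated cells and 100% = JAK inhibitor I control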
IEC-6 tox – counter-screen for KLF5 inhibitors: cytotoxicity in IEC-6 cells; IEC-6 cytotoxicity, luminescence viability; inhibition, % at 5 µM; hit rate 0.78% among 290,000; in the data active = inhibition above about 22%;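 also: 0% = plate median of test compound wells and 100% = cytotoxic reference compound wells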
KLF5 inhibitor – suppresses KLF5 promoter-driven expression | DLD-1 KLF5 promoter-luciferase reporter, luminescence | inhibition, % at 5 µM | hit rate 0.23% among 290,000;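 active = inhibition above a per-plate limit of that plate's mean compound inhibition plus 3 SD, cut at about 60% in these data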;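 also: 0% = DMSO wells and 100% = LY294002 at 200 µM; higher means less KLF5 promoter-driven luciferase light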
APP 5UTR inh – APP translation inhibition; hit rate 0.82% among 190,000; inhibition, % at 2 µM; SH-SY5Y APP 5'UTR-luciferase reporter, luminescence;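 active = inhibition above a set limit, derived from the sample mean plus 3 SD, cut at about 45% in these data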
aSyn UTR inh – 5' untranslated region of α-synuclein, MLPCN primary screen; alpha-synuclein 5'UTR reporter, inhibitor activity; inhibition, % (tested at 7.5 µM); hit rate 0.82% among 300,000; AID 1813; in the data active = inhibition above about 60%;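 also: H4 neuroglioblastoma cells stably carrying SNCA 5'UTR luciferase fusion; 0% = DMSO wells and 100% = positive control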
BaF3 tox – counter-screen for JAK2V617F inhibitors: parental Ba/F3 viability inhibitors. CellTiter-Glo ATP luminescence. inhibition, % at 5.6 µM. hit rate 1.1% among 220,000. AID 1486;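 active = inhibition above a per-campaign cutoff, the mean inhibition of all tested compounds plus 3 SD, cut at about 27% in these data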;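 also: 0% = DMSO wells and 100% = JAK Inhibitor I control wells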
* hit, by the source's call; x = no result shown.

SMILES	Ba/F3 V617F tox	IEC-6 tox	KLF5 inhibitor	APP 5UTR inh	aSyn UTR inh	BaF3 tox
Cc1cc2ncn(CCOc3ccccc3)c2cc1C	3	0	-107	-58	-168	8
Cc1cc(O)c(C)c(O)c1/C=N/NC(=O)c1cccnc1	x	13	22	x	69*	x
O=C(O)C1(c2ccccc2)CCN(S(=O)(=O)c2ccc(Br)cc2)CC1	x	0	-3	x	-1	x
Cc1cc2ccccn2c1C(=O)c1cccc([N+](=O)[O-])c1	0	6	-6	-10	16	4
Cc1c(C)c(C)c(C(=O)C2CCN(c3ccc([N+](=O)[O-])cn3)CC2)c(C)c1C	-7	-7	-50	x	16	0
O=C(c1cc2sccc2n1Cc1ccc(F)cc1)N1CCCc2ccccc21	-3	2	-12	58*	27	-3
O=C(CNC(=O)c1sc2ccccc2c1Cl)Nc1ccccc1F	x	x	x	x	4	x
CCCCCC1CCC(c2ccc(/C(N)=N/O)cc2)CC1 (stereo unspecified)	-2	0	-7	x	-10	-1
Cc1ccc(-c2c[n+](Cc3ccc(Cl)c(Cl)c3)c3n2CCC3)cc1	78*	0	-14	-9	20	73*
CCOC(=O)c1nnsc1Nc1ccc(C)c(C)c1	4	0	2	8	-20	7
COc1ccc(CCNC(=O)N[C@@H](Cc2ccccc2)C(=O)O)cc1	x	3	-24	x	-3	x
c1ccc2c(c1)OCC(CNc1ncnc3sccc13)O2 (stereo unspecified)	60*	17	-14	4	-13	62*
O=C(NNc1c2ccccc2nc2ccccc12)c1ccccc1O	0	7	-3	1	-93	3
O=S(=O)(NCC(c1ccco1)N1CCc2ccccc2C1)c1ccc(F)cc1 (stereo unspecified)	x	x	x	x	1	x
C/C(=N/NC(=O)COc1cc(C)ccc1C(C)C)C(=O)O	1	-6	12	82*	17	3
Cc1ccc(C)c(Cn2c(O)c(N=NC(=S)Nc3ccccc3F)c3ccccc32)c1	2	-3	8	14	72*	0
CC(=O)Cn1ncc(Br)c(Br)c1=O	5	102*	-33	97*	-87	-3
C=CCN(C(=O)CCc1ccccc1OC)c1nc(-c2ccc(S(C)(=O)=O)cc2)cs1	x	-1	7	x	71*	x
c1ccc(-c2cn3nc4c(nc3n2)CCCC4)cc1	4	4	-39	-148	109*	4
Cc1ccc(CSc2nnc(SCC(=O)N/N=C/C=C/c3ccco3)s2)cc1	-1	0	12	22	52	8
CNS(=O)(=O)c1cc2c3c(cccc3c1)C(=O)NC2=O	-1	2	11	4	71*	4
CC(=O)c1sc2c(c1N)c(=O)[nH]c(=O)n2-c1ccccc1	x	5	-15	x	15	x
CCN(CC)CCN1C(=O)c2cccc3cc(N)cc(c23)C1=O	82*	13	-28	x	-53	70*
CCN(CC)S(=O)(=O)c1cccc(C(=O)N/N=C(\C)c2ccc(O)cc2O)c1	-2	-3	14	44	111*	-3
Cc1ccnn1CCC(=O)N1CCCC(Nc2ccc(F)c(F)c2)C1 (stereo unspecified)	x	4	-32	x	9	x
SMILES	Ba/F3 V617F tox	IEC-6 tox	KLF5 inhibitor	APP 5UTR inh	aSyn UTR inh	BaF3 tox
O=C(NC1CC1)C1=C[C@@H](c2ccc(Br)cc2)C[C@@H](OCc2ccc(CO)cc2)O1	x	x	x	x	-23	x
CCN1CCCC1CNC(=O)CN(C)S(=O)(=O)c1ccc(Cl)cc1 (stereo unspecified)	x	-3	1	x	-7	x
COCCn1c(SCC(=O)/C=C2\N(C)c3ccccc3C2(C)C)nnc1-c1ccncc1	32*	-1	-5	4	6	34*
Cc1ccc(NS(=O)(=O)c2ccc(C(=O)N3CCN(c4ncccn4)CC3)cc2)cc1	14	7	-23	-19	11	28*
O=C(NC1CC1)c1sc2ccccc2c1Cl	x	0	-11	x	-51	x
O=C(CNC(=O)c1ccccc1F)Nc1ccccc1C(F)(F)F	-2	-4	3	2	12	0
C/C(=N\NC(=O)CN1CCCCC1)c1cccc([N+](=O)[O-])c1	x	x	x	x	-93	x
CCOc1ccc(OCCC(=O)OCC(=O)Nc2cc(OCC)c(N3CCOCC3)cc2OCC)cc1	x	x	x	x	4	x
COc1ccc(S(=O)CC(=O)Nc2ccc(Cl)cc2Cl)cc1 (stereo unspecified)	-1	-2	-12	4	-1	3
CCOC(=O)CNC(=S)N(Cc1ccco1)Cc1ccccc1Cl	x	-9	2	x	11	x
C=C1C(=O)O[C@@H]2C[C@@H](C)[C@@H]3C=CC(=O)[C@@]3(C)[C@@H](OC(C)=O)[C@H]12	x	x	x	x	95*	x
O=C(CCc1ccccc1)NNc1cc(N2CCCCC2)nc(N2CCCCC2)n1	-1	-1	20	19	82*	2
CCOc1ccc(OCc2cccc(C(=O)O)c2)cc1	x	x	x	x	84*	x
COc1ccc(S(=O)(=O)NC2CC2)cc1Cl	x	-4	-33	x	12	x
NC(=O)NC(=O)c1nccnc1C(=O)O	-6	-5	-25	x	13	2
Cc1cc(C(=O)N/N=C/c2cc(Br)cc(Br)c2OC(=O)c2cccc(F)c2)n[nH]1	-1	12	-5	36	70*	4
O=C(O)c1ccc2c3c(ncnc13)-c1ccccc1C2=O	3	-1	-3	3	107*	8
Cc1c(Cl)sn(-c2ccc(Cl)cc2)c1=O	3	-2	-8	92*	x	-5
CN(C)S(=O)(=O)c1ccc(Cl)c(C(=O)NC2=NCCS2)c1	x	8	-2	x	10	x
Cc1cccc(N2CCN(C(=O)c3ccc4ncsc4c3)CC2)c1C	60*	36*	47	80*	x	54*
CCOc1ccc(S(=O)(=O)N2CCN(S(=O)(=O)c3ccc(OCC)cc3)C(C)C2)cc1 (stereo unspecified)	-3	-5	-6	52*	-3	1
C/C(N)=C(/C#N)C(=O)COC(=O)CNS(=O)(=O)c1ccc2ccccc2c1	51*	5	-4	x	3	60*
Cc1ccc(C)c(OCC(=O)Nc2c[nH]c(=O)[nH]c2=O)c1	-2	-2	-3	0	81*	3
O/N=C/c1cccc[n+]1CCCCCC[n+]1ccccc1/C=N/O	x	-3	-16	x	-1	x
Cc1cc(NC(=O)CSc2nc(C(C)(C)C)nc3ccccc23)no1	0	-2	11	49*	26	4
Oc1ccccc1N=Nc1nc(-c2ccccc2)c(-c2ccccc2)[nH]1	98*	0	50	88*	107*	97*
Cc1ccc2nc(-c3ccc(O)c(O)c3)cn2c1	x	19	-63	x	22	x
CCCOc1ccc2cc(-c3ccccn3)c(=O)oc2c1	2	4	-7	-123	77*	4
COc1ccccc1C(=O)Nc1ccc2c(c1)nc(CCNC(C)=O)n2C	3	-1	-53	-63	-73	6

Source: PubChem BioAssay (several laboratories)
